# Earlier results, collected in PubChem BioAssay AID977611.
# Out of some 3,900 compounds screened, about 3,900 (100%) were called active. The limit is not given here; nearly all actives have Kd up to about 4200 µM. So high a share suggests a set chosen from earlier hits. Some of the results follow. Where a SMILES comes first, the peptide text is derived from it. Non-standard residues stand in square brackets, D forms with d. Square brackets hold non-standard residues; d marks the D form. Residues, ends and D or L forms follow the SMILES beside them. Peptide text beside a SMILES is read from it. [ ]: non-standard residue; d: D form. * marks the point of attachment. Orn(CH(NH2)2) = NC(N)NCCC[C@H](N)C(=O)O; AMC = Cc1cc(=O)oc2cc(N*)ccc12; pGlu = O=C1CC[C@@H](C(=O)O)N1
# Test: PubChem AID 977611
# Conditions: PDB protein-ligand complexes, literature Kd
compound,measurement,setting,value
CC[C@H](C)[C@H](NC(=O)[C@@H]1CCCN1C(=O)[C@H](CCC(=O)O)NC(=O)[C@H](Cc1ccc(O)cc1)NC(=O)[C@H](CC(=O)O)NC(=O)[C@@H]1CCCN1C(=O)[C@H](CC(N)=O)NC(=O)[C@@H]1CCCN1C(=O)[C@@H](NC(=O)[C@@H]1CCCN1C(=O)[C@@H]1CCCN1)C(C)C)C(=O)N[C@H](C=O)CCCNC(N)N (H-PPVPNPDYEPI[Orn(CH(NH2)2)]-aldehyde),Kd,"protein: Epidermal growth factor receptor kinase substrate 8-like protein 1 SH3 domain, PDB entry 2rol",24000 nM (active)
H-ARYGVSNTSINRK-OH,Kd,"protein: Protein HTP-1 P84L, PDB entry 4tzq",300 nM (active)
same,Kd,"protein: Protein HTP-2, PDB entry 4tzm",200 nM (active)
H-ATGSARSEGY-OH,Kd,"protein: WD repeat-containing protein 5, WDR5, PDB entry 4ewr",541 nM (active)
O=C(CCS)N1CCC(O)(c2ccc(Cl)c(C(F)(F)F)c2)CC1,Kd,"protein: CREB-binding protein, PDB entry 4i9o",1900 nM (active)
H-SWVYSPLHYSA-OH,Kd,"protein: Talin FERM F3 domain, PDB entry 1y19",170 nM (active)
CC(C)C[C@H](NC(=O)[C@H](Cc1cnc[nH]1)NC(=O)[C@H](CCC(=O)O)NC(=O)[C@H](Cc1c[nH]c2ccccc12)NC(=O)[C@@H](NC(=O)[C@H](Cc1ccc(O)cc1)NC(=O)[C@@H](NC(=O)[C@H](C)NC(=O)[C@@H](N)CC(=O)O)[C@@H](C)O)[C@@H](C)O)C(=O)N[C@@H](C)C(=O)N[C@@H](Cc1c[nH]c2ccccc12)C(=O)N1CCC[C@H]1C(=O)O,Kd,"protein: The human ?-aminobutyric acid type A (GABAA), PDB entry 3d32",354 nM (active)
CC(C)C[C@H](NC(=O)CNC(=O)[C@H](CCCNC(N)N)NC(=O)[C@@H](N)CO)C(=O)N[C@@H](CCC(=O)O)C(=O)N[C@H](C(=O)N[C@@H](CO)C(=O)N[C@@H](Cc1cnc[nH]1)C(=O)N[C@@H](CCCNC(N)N)C(=O)N[C@@H](CC(C)C)C(=O)N[C@@H](C)C(=O)N1CCC[C@H]1C(=O)N[C@@H](Cc1c[nH]c2ccccc12)C(=O)O)C(C)C (H-S[Orn(CH(NH2)2)]GLEVSH[Orn(CH(NH2)2)]LAPW-OH),Kd,"protein: Telomeric repeat-binding factor 2, PDB entry 4m7c",750 nM (active)
CSCC[C@H](N)C(=O)N1CCC[C@H]1C(=O)N1CCC[C@H]1C(=O)N[C@H](C(=O)N[C@@H](CC(C)C)C(=O)N1CCC[C@H]1C(=O)N[C@@H](Cc1cnc[nH]1)C(=O)N[C@@H](CCCNC(N)N)C(=O)N[C@@H](CC(=O)O)C(=O)N[C@@H](Cc1c[nH]c2ccccc12)C(=O)O)[C@@H](C)O (H-MPPTLPH[Orn(CH(NH2)2)]DW-OH),Kd,"protein: Peroxisomal membrane protein PAS20 (SH3 domain), PDB entry 1n5z",44000 nM (active)
H-AAAFSFKKSFKLSGFSFK-OH,Kd,"protein: Ca2+-Calmodulin, PDB entry 1iwq",8.8 nM (active)
CC(C)C[C@H](NC(=O)[C@H](CCCNC(N)N)NC(=O)[C@H](CCCNC(N)N)NC(=O)[C@H](CCCCN)NC(=O)[C@H](C)NC(=O)[C@H](CO)NC(=O)CN)C(=O)N[C@@H](Cc1ccccc1)C(=O)NCC(=O)N[C@@H](CCC(=O)O)C(=O)O (H-GSAK[Orn(CH(NH2)2)][Orn(CH(NH2)2)]LFGE-OH),Kd,"protein: phospho-CDK2/cyclin A, PDB entry 1h28",300 nM (active)
CC(=O)N[C@H](C(=O)N[C@@H](CCC(N)=O)C(=O)NCC(=O)N[C@@H](CO)C(=O)NCC(=O)N[C@@H](C)C(=O)N[C@@H](Cc1ccccc1)C(=O)NCC(=O)N[C@@H](CCCNC(N)N)C(N)=O)C(C)C (Ac-VQGSGAFG[Orn(CH(NH2)2)]-NH2),Kd,"protein: Fab fragment of the mAb 106.3, PDB entry 3e8u",0.38 nM (active)
CC(=O)N[C@@H](CCCCN)C(=O)N[C@@H](CCCCN)C(=O)N[C@@H](CCCNC(N)N)C(=O)N[C@@H](Cc1ccc(O)cc1)C(=O)N[C@@H](CO)C(=O)N[C@@H](CCCNC(N)N)C(=O)N[C@@H](CCC(=O)O)C(=O)N[C@@H](Cc1ccccc1)C(=O)N[C@@H](CC(C)C)C(=O)N[C@@H](CC(C)C)C(=O)NCC(=O)N[C@@H](Cc1ccccc1)C(N)=O (Ac-KK[Orn(CH(NH2)2)]YS[Orn(CH(NH2)2)]EFLLGF-NH2),Kd,"protein: EUKARYOTIC TRANSLATION INITIATION FACTOR 4E, PDB entry 4aza",103 nM (active)
Cc1n[nH]c(C)c1CCCOc1cc(C(=O)O)ccc1F,Kd,"protein: Transthyretin (V122I mutation), PDB entry 4hiq",6.2 nM (active)
OCCOCCOCCOCCOCCOCCOCCOCCOCCOCCOCCOCCOCCOCCOCCOCCOCCOCCOCCOCCOCCOCCOCCOCCOCCO,Kd,"protein: Prostaglandin-H2 D-isomerase L-PGDS C65A mutant, PDB entry 4oru",210000 nM (active)
same,Kd,"protein: Prostaglandin-H2 D-isomerase L-PGDS C65A-K59A double mutant, PDB entry 4orx",297000 nM (active)
same,Kd,"protein: Prostaglandin-H2 D-isomerase L-PGDS C65A-K59A double mutant, PDB entry 4ory",297000 nM (active)
OC[C@@H]1O[C@@H](O[C@@H]2[C@@H](O)[C@H](O[C@@H]3CO[C@@H](O)[C@H](O)[C@H]3O)OC[C@H]2O)[C@H](O)[C@H]1O,Kd,"protein: SUGAR TRANSPORTER SOLUTE-BINDING PROTEIN, PDB entry 4c1u",81 nM (active)
OC[C@@H]1O[C@@H](O[C@H]2[C@H](O[C@@H]3CO[C@@H](O[C@@H]4CO[C@@H](O)[C@H](O)[C@H]4O)[C@H](O)[C@H]3O)OC[C@@H](O)[C@@H]2O)[C@H](O)[C@H]1O,Kd,"protein: SUGAR TRANSPORTER SOLUTE-BINDING PROTEIN, PDB entry 4c1t",70.8 nM (active)
Nc1[nH]c(=S)nc2nc[nH]c12,Kd,"protein: 6-hydroxymethyl-7,8-dihydropterin pyrophosphokinase, PDB entry 4m5n",7500 nM (active)
CC(C)C[C@H](NC(=O)[C@H](CC(N)=O)NC(=O)[C@H](CC(C)C)NC(=O)[C@@H](NC(=O)[C@@H](NC(=O)[C@@H]1CCCN1C(=O)[C@H](CCCNC(N)N)NC(=O)[C@H](CCCCN)NC(=O)[C@@H]1CCCN1)[C@@H](C)O)[C@@H](C)O)C(=O)N[C@@H](Cc1ccccc1)C(=O)O (HELM PEPTIDE1{P.K.[NC(N)NCCC[C@H](N[*:1])C(=O)[*:2]].P.T.T.L.N.L.F}$$$$V2.0),Kd,"protein: Mitogen-activated protein kinase 8 isoform 4, PDB entry 1ukh",420 nM (active)
H-PDYFL-OH,Kd,"protein: Serine/threonine-protein phosphatase 2A activator PTPA, PDB entry 4ny3",49500 nM (active)
C[C@H](NC(=O)[C@@H]1CCCN1)C(=O)N[C@@H](CCCNC(N)N)C(=O)N1CCC[C@H]1C(=O)N1CCC[C@H]1C(=O)N[C@@H](CCCCN)C(=O)N1CCC[C@H]1C(=O)N[C@@H](CCCNC(N)N)C(=O)N1CCC[C@H]1C(=O)N[C@@H](CCCNC(N)N)C(=O)N[C@@H](CCCNC(N)N)C(=O)O (H-PA[Orn(CH(NH2)2)]PPKP[Orn(CH(NH2)2)]P[Orn(CH(NH2)2)][Orn(CH(NH2)2)]-OH),Kd,"protein: SH3-domain of CIN85, PDB entry 2bz8",2500 nM (active)
CC(C)C[C@H](NC(=O)[C@@H]1CCC(=O)N1)C(=O)N[C@@H](Cc1ccc(O)cc1)C(=O)N[C@@H](CCC(=O)O)C(=O)N[C@H](C=O)CC(N)=O (tested in a mixture with another compound) ([pGlu]LYEN-aldehyde),Kd,"protein: Sortilin, PDB entry 4po7",85 nM (active)
CC(C)C[C@H](NC(=O)[C@H](CCCCN)NC(=O)[C@H](CCCCN)NC(=O)[C@H](CC(C)C)NC(=O)[C@@H]1CCCN1C(=O)[C@H](CCCCN)NC(=O)[C@@H]1CCCN1)C(=O)N[C@@H](CCCNC(N)N)C(=O)N[C@@H](Cc1ccccc1)C(=O)N[C@@H](CC(=O)O)C(=O)O (H-PKPLKKL[Orn(CH(NH2)2)]FD-OH),Kd,"protein: phospho-CDK2/cyclin A, PDB entry 1h25",1800 nM (active)
CC(C)C[C@H](NC(=O)[C@@H](NC(=O)[C@@H](N)[C@@H](C)O)C(C)C)C(=O)NCC(=O)N[C@@H](CCCCN)C(=O)N[C@@H](CCCNC(N)N)C(=O)N[C@@H](CCCCN)C(=O)O (H-TVLGK[Orn(CH(NH2)2)]K-OH),Kd,"protein: IMPORTIN SUBUNIT ALPHA-1A, PDB entry 4b8p",140 nM (active)
CC(C)C[C@H](NC(=O)[C@@H](NC(=O)[C@@H](N)CO)C(C)C)C(=O)NCC(=O)N[C@@H](CCCCN)C(=O)N[C@@H](CCCNC(N)N)C(=O)N[C@@H](CCCCN)C(=O)N[C@@H](CCCNC(N)N)C(=O)N[C@@H](Cc1cnc[nH]1)C(=O)O (H-SVLGK[Orn(CH(NH2)2)]K[Orn(CH(NH2)2)]H-OH),Kd,"protein: IMPORTIN SUBUNIT ALPHA-1A, PDB entry 2yns",25 nM (active)
CSCC[C@H](NC(=O)[C@H](Cc1cnc[nH]1)NC(=O)[C@H](CCC(N)=O)NC(=O)[C@H](CCCNC(N)N)NC(=O)[C@H](CCC(=O)O)NC(=O)[C@H](Cc1ccccc1)NC(=O)[C@H](CCCCN)NC(=O)[C@H](C)NC(=O)[C@H](C)NC(=O)[C@H](C)NC(=O)[C@@H](NC(=O)[C@H](CCC(=O)O)NC(=O)[C@@H](N)CCCCN)[C@@H](C)O)C(=O)N[C@@H](CC(=O)O)C(=O)N[C@@H](CO)C(N)=O (H-KETAAAKFE[Orn(CH(NH2)2)]QHMDS-NH2),Kd,"protein: Ribonuclease S(RNase S), PDB entry 1j7z",20 nM (active)
same,Kd,"protein: Ribonuclease S(RNase S), PDB entry 1j80",300 nM (active)
same,Kd,"protein: Ribonuclease S(RNase S), PDB entry 1j81",80 nM (active)
CC(C)C[C@H](N)C(=O)NCC(=O)N[C@@H](CCCCN)C(=O)N[C@@H](CCCNC(N)N)C(=O)N[C@@H](CCCCN)C(=O)N[C@@H](Cc1ccc(O)cc1)C(=O)O (H-LGK[Orn(CH(NH2)2)]KY-OH),Kd,"protein: IMPORTIN SUBUNIT ALPHA-2, PDB entry 4ba3",2900 nM (active)
CC(=O)NCCCC[C@H](NC(=O)[C@H](CCCCN)NC(=O)[C@H](Cc1cnc[nH]1)NC(=O)[C@H](CCCNC(N)N)NC(C)=O)C(=O)Nc1ccc2c(C)cc(=O)oc2c1 (Ac-[Orn(CH(NH2)2)]HKK(Ac)-{AMC}),Kd,"protein: NAD-dependent protein deacetylase sirtuin-3, mitochondrial, PDB entry 4fz3",184000 nM (active)
CC(C)C[C@H](N)C(=O)NCC(=O)N[C@@H](CCCCN)C(=O)N[C@@H](CCCNC(N)N)C(=O)N[C@@H](CCCCN)C(=O)N[C@@H](CCCNC(N)N)C(=O)N[C@@H](Cc1cnc[nH]1)C(=O)O (H-LGK[Orn(CH(NH2)2)]K[Orn(CH(NH2)2)]H-OH),Kd,"protein: IMPORTIN SUBUNIT ALPHA, PDB entry 2ynr",1700 nM (active)
CSCC[C@H](NC(=O)[C@H](CC(C)C)NC(=O)[C@H](CCCCN)NC(=O)[C@H](CCCCN)NC(=O)[C@H](Cc1cnc[nH]1)NC(=O)[C@H](CCCNC(N)N)NC(=O)[C@@H](N)CO)C(=O)N[C@@H](Cc1ccccc1)C(=O)N[C@@H](CCCCN)C(=O)O (H-S[Orn(CH(NH2)2)]HKKLMFK-OH),Kd,"protein: phospho-CDK2/cyclin A, PDB entry 1h26",2900 nM (active)
CN(C)C1=NC(=O)c2ccccc2C1,Kd,"protein: Caspase-6, PDB entry 4n7j",3400 nM (active)
NC1=NC(=O)c2ccccc2C1,Kd,"protein: proCaspase-6, PDB entry 4n6g",3400 nM (active)
CCCCCCCCCCCCCCCC(=O)OC[C@@H](CO[P+](O)(O)O[C@@H]1[C@H](O)[C@H](O)[C@@H](O[P+](O)(O)O)[C@H](O[P+](O)(O)O)[C@H]1O)OC(=O)CCCCCCCCCCCCCCC,Kd,"protein: Steroidogenic factor 1 SF-1, PDB entry 4qk4",250 nM (active)
CCCCCCCCCCCCCCCC(=O)OC[C@@H](CO[P+](O)(O)OC1[C@H](O)[C@H](O[P+](O)(O)O)C(O[P+](O)(O)O)[C@H](O[P+](O)(O)O)[C@H]1O)OC(=O)CCCCCCCCCCCCCCC (some centres not stated),Kd,"protein: Steroidogenic factor 1 SF-1, PDB entry 4qjr",80 nM (active)
H-ANSNNPDWDF-OH,Kd,"protein: Humanized KR127 Fab, PDB entry 2eh8",11 nM (active)
H-ATPAWN-OH,Kd,"protein: mRNA-capping enzyme subunit beta Pct1, PDB entry 4pn1",680 nM (active)
H-NDWLLPSY-OH,Kd,"protein: Microtubule-associated protein 1 light chain 3 (C32I, C119S, C122S mutation), PDB entry 4eoy",326 nM (active)
H-GASDGSGWSSENNPW-OH,Kd,"protein: protein TolB, PDB entry 2ivz",920 nM (active)
